Reference: PubChem BioAssay (NCATS)
Results filed as inconclusive are left out. A number with no mark means an inactive call. Calls come from the whole dose curve; as a rule, active = well fitted inhibition curve with a large enough effect; inconclusive = small, poorly fitted or top-dose-only effect, or effect the other way; inactive = no such curve, though single readings can be large or run the other way.

assay: High Content Imaging Cell-Based qHTS for Inhibitors of the mTORC1 Signaling Pathway in MEF Cells (AID 2667); conditions: series mostly up to 38.3 µM; activity change, negative = inhibition: at the top concentration;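 note: Tsc2-/- p53-/- MEFs stably re-expressing wild-type Tsc2 exposed 24 h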
Excerpt: NIH Molecular Libraries Probe Production Centers Network [MLPCN]
NIH Chemical Genomics Center [NCGC]
Assay Submitter (PI): Blenis, John; Hoffman, Greg; Harvard University
NCGC Assay Overview: The mammalian target of rapamycin (mTOR) is an intracellular serine/threonine kinase Aberrant regulation of mTOR signaling plays a causative role in a number of human diseases, including cancer, benign tumors such as lymphangioleiomyomatosis (LAM) and Tuberous Sclerosis Complex (TSC), and metabolic diseases such as diabetes and obesity. This project aims to identify inhibitors of ribosomal protein S6 (rpS6) phosphorylation. The phosphorylation of rpS6 is a key event downstream of mTOR activation. The assay uses a phospho-specific antibody of phospho-rpS6 to detect inhibitors of mTOR activation. Mutations in the Tsc1 and Tsc2 genes are the underlying genetic lesions responsible for TSC, causing constitutive activation of the mTORC1 pathway and leading to profound effects on cell metabolism. Aberrant metabolism in cancer has recently received significant attention as a target to develop therapeutic agents in the treatment of cancer.1 As Tsc2-/- cells have lost the ability to respond to energy and growth factor deprivation, these cells are unable to properly down regulate cellular biosynthetic processes in response to metabolic stress, and are thus extremely sensitive to glucose deprivation-induced death.2 A central goal of this project is to explore the unique cell survival and metabolic properties of cells with Tsc1 or Tsc2 by screening for compounds that selectively target the Tsc2-/- MEFs by screening both Tsc2-/- and WT MEF cell lines. We hope to better understand these aspects of TSC physiology in order to exploit them for therapeutic benefit.
NCGC IN Cell Assay Protocol:
For quantitative high throughput analysis of mTORC1 signaling, we developed a cell-based assay for immuno-fluorescence based detection of rpS6 phosphorylation on the Acumen Explorer that will be used a platform for the primary small molecule screen. Mouse embryonic fibroblasts (MEFs) are cultured in 1536-well plates using DMEM + 10% FBS. Twenty-four hrs after plating, test compounds (solubilized in DMSO) are delivered and incubated with the cells for 24 hrs at 37 degree Celsius. Following the incubation, media with compound is aspirated and the cells are fixed in 4% paraformaldehyde (PFA) containing PBS + 0.2% TX-100. Next, PFA is aspirated, cells are washed two times with PBS plus 0.2% TX-100 and the cells are blocked for 1 hr at room temperature (blocking buffer: LiCOR Blocking Buffer plus 0.2% TX-100). This is followed by aspiration and staining with Alexa-488 conjugated-phospho-rpS6 Ser235/236 antibody for 2 hours at room temperature (Cell Signaling Technology # 4803, 1:50 dilution in blocking buffer). Cells are washed two times with PBS plus 0.2% TX-100, and stained with 10 uM propidium iodide (PI) for 20-25 minutes for cell number measurement (1:500 dilution of Hoescht staining is also added for IN Cell imaging). Active wells which are selected (based on Acumen results) are imaged on the IN Cell 1000 (GE Healthcare) using the D360/40X and HQ480/40X excitation filters for the Hoechst and Alexa-488 cytoplasmic stains, respectively. The fluorescence emission filters used were HQ460/40M and HQ535/50M for the Hoechst and Alexa-488 cytoplasmic stains, respectively. The normalized phospho-S6 staining is calculated as the ratio of […] for the single concentration rapamycin control ([…] nM) and DMSO columns. […] Inhibition of the pathway is defined based on the normalized phospho-S6 intensity in rapamycin treated cells. Each treatment is reported as the % positive cells in the well, where thresholds are defined by selecting wells with the highest and lowest signal and differentiating between the % non-active and % active populations. […]

Compound	activity change, negative = inhibition [%]
Nc1nc2c(ncn2COC(CO)CO)c(=O)[nH]1	-100
NS(=O)(=O)c1cc2c(cc1Cl)NCNS2(=O)=O	-100
CC1COc2c(N3CCN(C)CC3)c(F)cc3c(=O)c(C(=O)O)cn1c23 (stereo not given)	-100
Cn1cnc2c1c(=O)[nH]c(=O)n2C	-100
NC(=O)NO	-100
NCCS(=O)(=O)O	-100
CC12CC3CC(C)(C1)CC(N)(C3)C2	-100
Cn1c(=O)c2c(ncn2C)n(C)c1=O	-100
CS(=O)(=O)Nc1ccc([N+](=O)[O-])cc1Oc1ccccc1	-100
Nc1nnc(-c2cccc(Cl)c2Cl)c(N)n1	-100
CN1CCC(=C2c3ccccc3CC(=O)c3sccc32)CC1	-100
CN(C)c1nc(N(C)C)nc(N(C)C)n1	-100
CC(CCc1ccc(O)cc1)NCCc1ccc(O)c(O)c1 (stereo not given)	-100
CC(C(=O)O)c1cccc(C(=O)c2ccccc2)c1 (stereo not given)	-100
CCc1cccc2c3c([nH]c12)C(CC)(CC(=O)O)OCC3 (stereo not given)	-100
O=C1c2c(O)ccc(O)c2C(=O)c2c(NCCNCCO)ccc(NCCNCCO)c21	-100
Cn1c(=O)c2[nH]cnc2n(C)c1=O	-100
CN1C2CCC1CC(OC(=O)C(CO)c1ccccc1)C2 (stereo not given)	-100
Cc1cnc(C(=O)NCCc2ccc(S(=O)(=O)NC(=O)NC3CCCCC3)cc2)cn1	-100
CN(C)CCOC(c1ccccc1)c1ccccc1	-100

Compound	activity change, negative = inhibition [%]
CC(C)C(=O)Nc1ccc([N+](=O)[O-])c(C(F)(F)F)c1	-100
CCOC(=O)c1ncn2c1CN(C)C(=O)c1cc(F)ccc1-2	-100
Cn1ccc2cc3c(cc21)CCN3C(=O)Nc1cccnc1	-100
CC(C)Cc1ccc(C(C)C(=O)O)cc1 (stereo not given)	-100
CC(C)(Oc1ccc(C2CC2(Cl)Cl)cc1)C(=O)O (stereo not given)	-100
OCCN(CCO)c1nc(N2CCCCC2)c2nc(N(CCO)CCO)nc(N3CCCCC3)c2n1	-100
CCOC(=O)C(C)(C)Oc1ccc(Cl)cc1	-100
Nc1c2c(nc3ccccc13)CCCC2	-100
Clc1ccc2nsnc2c1NC1=NCCN1	-100
NCCc1cnc[nH]1	-100
Clc1ccccc1C(c1ccccc1)(c1ccccc1)n1ccnc1	-100
O=c1c(-c2ccc(O)cc2)coc2cc(O)cc(O)c12	-100
CC(COc1ccccc1)N(CCCl)Cc1ccccc1 (stereo not given)	-100
CC[N+](CC)(CC)CCOc1cccc(OCC[N+](CC)(CC)CC)c1OCC[N+](CC)(CC)CC	-100
CC(C)NCC(O)COc1ccc(CCOCC2CC2)cc1 (stereo not given)	-100
Clc1ccc(C(c2ccccc2Cl)C(Cl)Cl)cc1 (stereo not given)	-100
O=C1Cc2cc(CCN3CCN(c4nsc5ccccc45)CC3)c(Cl)cc2N1	-100
CN(Cc1cnc2nc(N)nc(N)c2n1)c1ccc(C(=O)N[C@@H](CCC(=O)O)C(=O)O)cc1	-100
NC12CC3CC(CC(C3)C1)C2	-100
COc1ccc(C2CNC(=O)C2)cc1OC1CCCC1 (stereo not given)	-100
